Source: PubChem
FLuc inh = blocks purified firefly luciferase enzyme activity. purified P. pyralis luciferase, luminescence, biochemical. Potency, µM (titrated, usually from 115 µM), usual class: inhibitors. 76,000 compounds, 2.5% hits. AID 1347043; further: nearly all actives have a fitted effect of over 65% in size
Target sequence (P08659 whole entry, looked up): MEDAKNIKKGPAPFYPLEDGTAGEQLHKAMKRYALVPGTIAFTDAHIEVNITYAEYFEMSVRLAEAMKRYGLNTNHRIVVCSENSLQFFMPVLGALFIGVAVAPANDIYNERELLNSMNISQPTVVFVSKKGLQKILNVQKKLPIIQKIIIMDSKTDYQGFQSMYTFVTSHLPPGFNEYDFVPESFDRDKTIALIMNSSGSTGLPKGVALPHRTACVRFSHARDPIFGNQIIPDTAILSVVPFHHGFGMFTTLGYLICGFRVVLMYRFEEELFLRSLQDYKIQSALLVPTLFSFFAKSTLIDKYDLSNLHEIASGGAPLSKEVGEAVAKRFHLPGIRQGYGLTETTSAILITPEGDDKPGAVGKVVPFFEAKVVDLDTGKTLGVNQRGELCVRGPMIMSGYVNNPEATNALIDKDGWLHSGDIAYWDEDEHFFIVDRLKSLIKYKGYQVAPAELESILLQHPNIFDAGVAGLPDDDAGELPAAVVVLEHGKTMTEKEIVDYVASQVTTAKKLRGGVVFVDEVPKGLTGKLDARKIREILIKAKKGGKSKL
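Cell-free enzyme assay, 10nM P. pyralis luciferase, luciferin and ATP each at 10uM. Inhibition profiled over a 6-point titration, read as luminescence.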
3T3 cytotox = kills NIH 3T3 cells; NIH 3T3 viability, CellTiter-Glo ATP luminescence, 48-72 h; Potency, µM (top dose mostly 96.7 µM), actives largely listed as inhibitors; 94,000 compounds, 4.3% hits; AID 1345082; further: nearly all actives have a fitted effect of over 55% in size
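Viability of NIH 3T3 cells after 48 or 72 hr compound treatment at 37 °C was assessed by CellTiter-Glo, with luminescence imaged following a 10 min room-temperature step.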
NPR1 antag = antagonists of human natriuretic peptide receptor Npr1; P16066; 76,000 compounds, 1.6% hits; HEK293 hNpr1 GloSensor cGMP, ANP-stimulated luminescence; Potency, µM (titrated, usually from 46.3 µM), actives largely listed as inhibitors; calls by dose curve; further: nearly all actives have a fitted effect of over 60% in size
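HEK293 cells stably expressing human Npr1 and cGMP GloSensor pGS-40F, loaded 2 h with 2% GloSensor reagent, given compound 30 min at room temperature. Luminescence read before and 20 min after 0.1 nM hNppA.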
HEK293 tox = HEK 293 cell cytotoxicity. 94,000 compounds, 6.6% hits. Potency, µM (titrated, usually from 115 µM), most hits filed as inhibitors. HEK 293 viability, ATP luminescence (CellTiter-Glo), 48-72 h. AID 1345083; further: nearly all actives have a fitted effect of over 60% in size
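HEK 293 seeded at 250 cells/well receive compound via pintool. After 48 or 72 hr at 37 degree Celsius, 5% CO2 and 95% humidity, CellTiter-Glo is dispensed and luminescence read following 10 min at room temperature.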
Large screens that a line does not name were inactive. Shown are actives, neighbours in structure and some others; about 11% of the full set was active somewhere. Unless noted, the call rests on the fitted dose curve; in most records, active means well fitted curve in the direction sought with a large enough effect; inconclusive means small, poorly fitted or top-dose-only effect, or another doubt; inactive means no such curve, though single readings can be large; an effect the other way counts as inactive or inconclusive.

COc1ccc(-c2cc(C(=O)N3CCN(c4ncccn4)CC3)c3cnn(C)c3n2)cc1	3T3 cytotox inconclusive, HEK293 tox 40µM (no result: FLuc inh, NPR1 antag)
CCN1C[C@H]2COc3ccc(C)cc3[C@H]2N(C(=O)c2ccccc2)CCC1=O	HEK293 tox inconclusive (no result: FLuc inh, NPR1 antag)
COc1ccc(Nc2ccnc(N3CCC(C(=O)N4CCN(C)CC4)CC3)n2)cc1	HEK293 tox inconclusive (no result: FLuc inh, NPR1 antag)
COc1ccc(C(=O)N[C@H]2CO[C@H]3[C@@H]2OC[C@@H]3n2cc(CC3CCCCC3)nn2)cc1	3T3 cytotox inconclusive, HEK293 tox inconclusive
CN(C)C(=O)c1cn2cc(-c3ccc(F)cc3)sc2n1	none (no result: FLuc inh, NPR1 antag)
Cc1nn(-c2ccc(C(C)C)cc2)c(C)c1[C@@H]1C=C[C@@H](NC(=S)NC2CCCCC2)C1	FLuc inh 10µM, 3T3 cytotox inconclusive, HEK293 tox inconclusive
O=C(C1CC1)N1CCC2(CC1)CCN(Cc1cccs1)c1ccccc1O2	3T3 cytotox inconclusive, HEK293 tox 35µM
O=c1c2nc(N3CCC(c4ccccc4)CC3)ccc2ncn1-c1cccnc1	FLuc inh inconclusive, 3T3 cytotox inconclusive, HEK293 tox inconclusive
Cc1nn(-c2ccc(C(F)(F)F)cc2)c(C)c1[C@@H]1C=C[C@@H](NCc2ccc(N(C)C)cc2)C1	3T3 cytotox 11.2µM, HEK293 tox 20µM
O=C(Cc1ccc2c(c1)OCO2)N1CCc2c(n(CCOc3ccccc3)n(-c3ccccc3)c2=O)C1	3T3 cytotox inconclusive, HEK293 tox inconclusive
COc1cncc(Nc2ncc(-c3c(C)noc3C)c3c2OCC3)c1	3T3 cytotox inconclusive
Cc1cn2nc(C(=O)Nc3ccc4c(c3)OCCO4)cc2c(N2CCSCC2)n1	FLuc inh 11µM, HEK293 tox inconclusive
Cn1nc(C2CCN(C(=O)Nc3ccc(Cl)cc3)CC2)[nH]c1=O	none
COc1cccc(-c2cc(C(=O)NCC3CCCCC3)c3cnn(C)c3n2)c1	3T3 cytotox inconclusive, HEK293 tox 40µM (no result: FLuc inh, NPR1 antag)
COc1ccc(C(=O)NC2CCCN(c3ccc4nnc(-c5ccccc5)n4n3)C2)cc1 (configuration not stated)	3T3 cytotox inconclusive, HEK293 tox 22µM (no result: FLuc inh, NPR1 antag)
Cc1ccc(NC(=O)Cn2c(N3CCCCC3)nc(C)c(C)c2=O)cc1C	3T3 cytotox inconclusive, HEK293 tox 22µM
Cn1cccc1CN1CCC2(CC1)C(=NC1CCCCC1)NC(=O)N2c1cc(F)cc(F)c1	none (no result: FLuc inh, NPR1 antag)
c1ccc2oc([C@H]3CCN(C4CCOCC4)C3)nc2c1	FLuc inh 79µM
COc1cccc(Nc2ncc3c(n2)C(C)(C(=O)NCCCn2ccnc2)CC3)c1 (configuration not stated)	3T3 cytotox 25.1µM, HEK293 tox inconclusive
COc1ccccc1NC(=O)CC1CCCN(c2cnn(CC3CC3)c(=O)c2)C1 (configuration not stated)	3T3 cytotox 35µM
Cc1noc(C)c1CN1CCc2ncc(C(=O)Nc3ccccc3)n2CC1	3T3 cytotox inconclusive
Cc1cccc(-c2ccccc2C(=O)N2CCCC(CO)(Cc3ccccc3F)C2)c1 (configuration not stated)	3T3 cytotox 79.4µM, HEK293 tox 20µM
COc1ccc(CN2C[C@@H](F)[C@@H](OCc3nc4ccccc4o3)C2)cn1	3T3 cytotox inconclusive, HEK293 tox inconclusive
C[S+](=O)([O-])N1CCC(c2nnc3n2C(C(=O)NCCc2ccc(Cl)cc2)CC3)CC1 (configuration not stated)	none (no result: FLuc inh, NPR1 antag)
CCOc1ccc(C(=O)Nc2cccc(-c3nnc4n3CCCC4)c2)cc1	FLuc inh 25µM, 3T3 cytotox inconclusive, HEK293 tox inconclusive
O=C(Nc1cccc(F)c1)c1cnc2c(c1)N(C(=O)CCc1ccccc1)CCC2	HEK293 tox inconclusive
CN(C)c1ccc(C(=O)N2CCCC(COc3ccccc3C(=O)N3CCCC3)C2)cc1 (configuration not stated)	HEK293 tox inconclusive
CC(C)CCN1C(=O)CC[C@]2(C(=O)NCc3cccc(Cl)c3)CCCC[C@@H]12	3T3 cytotox inconclusive, HEK293 tox inconclusive
Cc1ccc(-c2cn3c(n2)CO[C@@H](CNC(C)C)C3)cc1	FLuc inh 39.8µM, 3T3 cytotox inconclusive, HEK293 tox inconclusive
C=CCN1CC(C)(C)CN(S(=O)(=O)c2ccc(C)cc2)CC1=O	3T3 cytotox inconclusive (no result: FLuc inh, NPR1 antag)
COc1ccc(CCNC(=O)CC(c2cccc(OC)c2OC)c2c[nH]c3ccccc23)cc1OC (configuration not stated)	3T3 cytotox inconclusive, HEK293 tox inconclusive
COc1ccccc1-c1cccc(CN2CCC(NC(=O)c3cccc(Cl)c3)CC2)c1	3T3 cytotox inconclusive, HEK293 tox 44.7µM (no result: FLuc inh, NPR1 antag)
Cc1csc(NC(=O)c2nc3c(o2)CCN(CCCc2ccccc2)CC3)n1	3T3 cytotox inconclusive, HEK293 tox inconclusive
CCCCCNC(=O)Cc1csc2nc(C)c(-c3cc(C)n(-c4cccc(C)c4C)n3)c(=O)n12	3T3 cytotox inconclusive, HEK293 tox inconclusive
COC(=O)N(C)Cc1cccc(N2CCN(C(C)c3ccccc3)CC2)c1 (configuration not stated)	3T3 cytotox inconclusive, HEK293 tox 45µM (no result: FLuc inh, NPR1 antag)
O=C(Nc1ccc([C@@H](O)[C@H]2COCC(=O)N2Cc2cccnc2)cc1)c1ccccc1	none
O=C(c1ccsc1)N1CC(Oc2ccc(-c3nc(-c4ccccc4)no3)cc2)C1	FLuc inh 28µM
CC(C)NC(=O)NCCNC(=O)c1cccc(-c2ccsc2)c1	3T3 cytotox inconclusive, HEK293 tox 100µM (no result: FLuc inh, NPR1 antag)
Cc1c(F)cccc1NC(=O)N1CCCC(c2noc(COc3ccccc3)n2)C1 (configuration not stated)	FLuc inh 11µM, 3T3 cytotox inconclusive, HEK293 tox inconclusive
Cc1noc(C)c1-c1cc(-c2ccccc2F)cn2cncc12	3T3 cytotox inconclusive, HEK293 tox 79µM
CCOC(=O)[C@H]1C[C@]2(CCCCN(CCOC)C2=O)N(C(=O)Cc2cccs2)[C@H]1c1ccco1	3T3 cytotox inconclusive, HEK293 tox 79.4µM (no result: FLuc inh, NPR1 antag)
CN(CCc1noc(C2CN(Cc3ccc(Cl)c(F)c3)C2)n1)S(C)(=O)=O	3T3 cytotox inconclusive, HEK293 tox 40µM
COc1ccc(CN2CCCn3nc(C)c(-c4ccccc4C(C)C)c32)cc1O	3T3 cytotox 35µM, NPR1 antag inconclusive, HEK293 tox 63µM
CN1CC2(CCOC2)N(C2CCN(C(=O)C3CCCC3)CC2)C1=O (configuration not stated)	none (no result: FLuc inh, NPR1 antag)
COc1ccc(-n2c(=O)c(C(=O)N3CCCC3)nc3cccnc32)cc1	none (no result: FLuc inh, NPR1 antag)
COc1ccc(C2(C(=O)N3CCCC(c4nc(-c5ccccc5)no4)CCNC(=O)CC3)CC2)cc1 (configuration not stated)	3T3 cytotox inconclusive, HEK293 tox inconclusive
CC(=O)NCCNC(=O)c1ccc(-c2cccc(C(F)(F)F)c2)cc1	HEK293 tox inconclusive (no result: FLuc inh, NPR1 antag)
CCC(C)C(=O)N1CCc2[nH]nc(C(=O)NCCCc3ccccc3)c2C1 (configuration not stated)	3T3 cytotox inconclusive, HEK293 tox 11µM
CSc1ccc(-c2ccc3c(c2)C(=O)N2CC[C@H](NC(=O)C4CCNCC4)C[C@H]2C(=O)N3)cc1	none
COc1cccc(-c2cccc(C(=O)N3CCN([S+](=O)([O-])c4ccccc4)CC3)c2)c1	3T3 cytotox inconclusive, HEK293 tox 35µM (no result: FLuc inh, NPR1 antag)
Cn1cc(-c2ccccc2)cc1C(=O)O	none
